From PubChem BioAssay (EPA / NIEHS)
“And” between values parts separate entries of the source, which are not always exact repeats. Equal values may be shown once. Where a structure was tested more than once in an assay, its records may differ in their call. The source made the active and inactive calls. How the source made its calls: active means hit-call score of the fitted dose curve at least 0.9, where 1 is the maximum; inactive means score below 0.9.

Key:
[1] = read-out: Matrix Metallopeptidase 1 (MMP1), MMP1 (gene 4312); assay: BSK_MyoF_MMP1: BioMAP Diversity Plus: MyoF Assay for Matrix Metallopeptidase 1 (MMP1) Biomarker Activity (AID 2284268); details: primary human lung fibroblasts
Procedure, shortened: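 ELISA readout of MMP1 in primary human lung fibroblast cultures, 24 h post-dosing. Gain of signal versus DMSO vehicle control defines activity. Parallel SRB staining (0.1% after 10% TCA fixation, 560 nm) flags overt cytotoxicity.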

[2] = read-out: TIMP metallopeptidase inhibitor 1 (TIMP1), TIMP1 (gene 7076); assay: BSK_MyoF_TIMP1: BioMAP Diversity Plus: MyoF Assay for TIMP metallopeptidase inhibitor 1 (TIMP1) Biomarker Activity (AID 2284269); details: primary human lung fibroblasts
Procedure, shortened: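 Fibroblasts from human lung are dosed with chemical, cultured 24 h, and assayed for TIMP-1 by ELISA. Increases over the DMSO baseline are scored, with SRB total-protein staining run in parallel for cytotoxicity.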

[3] = read-out: Matrix Metallopeptidase 1 (MMP1), MMP1 (gene 4312); assay: BSK_BF4T_MMP1: BioMAP Diversity Plus: BF4T Assay for Matrix Metallopeptidase 1 (MMP1) Biomarker Activity (AID 2284270); details: primary human bronchial epithelial cells with fibroblasts
Procedure, shortened: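 MMP-1 quantified by ELISA in primary human bronchial epithelial/dermal fibroblast co-cultures, 24 hours post-dosing, with DMSO as baseline; parallel sulforhodamine B staining (560 nm) tracks overt cytotoxicity.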

[4] = read-out: Matrix Metallopeptidase 3 (MMP3), MMP3 (gene 4314); assay: BSK_BF4T_MMP3: BioMAP Diversity Plus: BF4T Assay for Matrix Metallopeptidase 3 (MMP3) Biomarker Activity (AID 2284271); details: primary human bronchial epithelial cells with fibroblasts
Procedure, shortened: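 MMP-3 level read by ELISA after 24 h chemical exposure of bronchial epithelial cell/dermal fibroblast co-cultures, fitted upward relative to DMSO. Parallel cultures stained with 0.1% SRB after TCA fixation gauge overt cytotoxicity.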

[5] = read-out: Tissue plasminogen activator (tPA), PLAT (gene 5327); assay: BSK_BF4T_tPA: BioMAP Diversity Plus: BF4T Assay for Tissue plasminogen activator (tPA) Biomarker Activity (AID 2284272); details: primary human bronchial epithelial cells with fibroblasts
Procedure, shortened: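 tPA level quantified by ELISA at 24 h post-treatment in bronchial epithelial/dermal fibroblast co-cultures, gain of signal scored against DMSO baseline. Parallel cultures stained with 0.1% SRB (560 nm) to flag overt cytotoxicity.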

[6] = read-out: Plasminogen Activator Inhibitor-1 (PAI1), SERPINE1 (gene 5054); assay: BSK_BF4T_PAI1: BioMAP Diversity Plus: BF4T Assay for Plasminogen Activator Inhibitor-1 (PAI1) Biomarker Activity (AID 2284273); details: primary human bronchial epithelial cells with fibroblasts
Procedure, shortened: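 PAI-1 levels quantified by ELISA 24 h post-dosing in bronchial epithelial cell plus dermal fibroblast cultures. Signal gain referenced to DMSO baseline. Sulforhodamine B total-protein staining of parallel wells checked cytotoxicity.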

[7] = BSK_BF4T_SRB: Viability Assessment in the BioMAP Diversity Plus: BF4T Assay (AID 2284274); details: primary human bronchial epithelial cells with fibroblasts
Procedure, shortened: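 Cytotoxicity measured as total protein: cells fixed with 10% TCA, stained with 0.1% SRB, read at 560 nm. Bronchial epithelial/dermal fibroblast co-culture, 24 h after dosing, with positive-direction fitting relative to DMSO.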

[8] = read-out: urokinase Plasminogen Activator (uPA), PLAU (gene 5328); assay: BSK_BF4T_uPA: BioMAP Diversity Plus: BF4T Assay for urokinase Plasminogen Activator (uPA) Biomarker Activity (AID 2284275); details: primary human bronchial epithelial cells with fibroblasts
Procedure, shortened: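 uPA levels measured by ELISA at 24 hours in BF4T cultures (bronchial epithelial cells plus dermal fibroblasts) and compared with DMSO; cytotoxicity tracked in parallel cultures by sulforhodamine B staining.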

[9] = read-out: Matrix Metallopeptidase 9 (MMP9), MMP9 (gene 4318); assay: BSK_BF4T_MMP9: BioMAP Diversity Plus: BF4T Assay for Matrix Metallopeptidase 9 (MMP9) Biomarker Activity (AID 2284276); details: primary human bronchial epithelial cells with fibroblasts
Procedure, shortened: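 MMP-9 levels were measured by ELISA after 24 h exposure of bronchial epithelial cell/dermal fibroblast co-cultures, with DMSO as baseline. Parallel cultures were stained with 0.1% SRB after TCA fixation, read at 560 nm, to flag overt cytotoxicity.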

[10] = read-out: Interleukin-8 (IL8), CXCL8 (gene 3576); assay: BSK_IMphg_IL8: BioMAP Diversity Plus: IMphg Assay for Interleukin-8 (IL8) Biomarker Activity (AID 2284277); details: primary human endothelial cells with macrophages
Procedure, shortened: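 IL-8 levels were measured by ELISA 24 h after dosing in primary human venular endothelial cell–macrophage cultures, referenced to DMSO; parallel SRB staining monitored overt cytotoxicity.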

[11] = read-out: Intercellular Adhesion Molecule 1 (ICAM1), ICAM1 (gene 3383); assay: BSK_BE3C_ICAM1: BioMAP Diversity Plus: BE3C Assay for Intercellular Adhesion Molecule 1 (ICAM1) Biomarker Activity (AID 2284278); details: primary human bronchial epithelial cells;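 on outcome: cell-surface ICAM-1 protein level quantified by ELISA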
Procedure, shortened: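 Here, ICAM-1 levels on confluent human bronchial epithelial primary cells are read by ELISA at 24 h after chemical dosing. Parallel SRB staining (0.1% after 10% TCA fixation, 560 nm) checks cytotoxicity.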

[12] = read-out: Interferon-inducible T-cell alpha chemoattractant (ITAC), CXCL11 (gene 6373); assay: BSK_BE3C_ITAC: BioMAP Diversity Plus: BE3C Assay for Interferon-inducible T-cell alpha chemoattractant (ITAC) Biomarker Activity (AID 2284279); details: primary human bronchial epithelial cells
Procedure, shortened: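 BE3C cells (human primary bronchial epithelium), 24 h compound exposure, I-TAC by ELISA, DMSO = negative control/baseline, positive fitting direction.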

[13] = read-out: Interleukin-8 (IL8), CXCL8 (gene 3576); assay: BSK_BE3C_IL8: BioMAP Diversity Plus: BE3C Assay for Interleukin-8 (IL8) Biomarker Activity (AID 2284280); details: primary human bronchial epithelial cells
Procedure, shortened: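 Primary human bronchial epithelial cells (BE3C system) were exposed to test chemical for 24 h, and IL-8 levels were then measured by ELISA. Activity was fitted in the positive (gain-of-signal) direction against a DMSO negative-control baseline.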

[14] = read-out: Epidermal growth factor receptor (EGFR), EGFR (gene 1956); assay: BSK_BE3C_EGFR: BioMAP Diversity Plus: BE3C Assay for Epidermal growth factor receptor (EGFR) Biomarker Activity (AID 2284281); details: primary human bronchial epithelial cells
Procedure, shortened: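 Human primary bronchial epithelial cells were exposed to compound for 24 h, and cell-surface EGFR was then quantified by ELISA. Activity was fitted in the positive direction against the DMSO vehicle baseline.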

KRT18 (gene 3875) = assay: BSK_BE3C_Keratin818: BioMAP Diversity Plus: BE3C Assay for Keratin 818 Biomarker Activity (AID 2284282); details: primary human bronchial epithelial cells
Procedure, shortened: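 Keratin 8/18 levels, detected by ELISA, served as the endpoint after 24 h chemical exposure of primary human bronchial epithelial cells. Gain of signal relative to DMSO negative control defined activity.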

[15] = read-out: Matrix Metallopeptidase 9 (MMP9), MMP9 (gene 4318); assay: BSK_BE3C_MMP9: BioMAP Diversity Plus: BE3C Assay for Matrix Metallopeptidase 9 (MMP9) Biomarker Activity (AID 2284283); details: primary human bronchial epithelial cells
Procedure, shortened: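 Human primary bronchial epithelial cells in the BE3C system were dosed with compound for 24 h. MMP-9 was measured by ELISA, and the positive-direction response was fitted relative to DMSO as baseline. Parallel SRB staining gauged cytotoxicity.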

[16] = read-out: Plasminogen activator inhibitor-1 (PAI1), SERPINE1 (gene 5054); assay: BSK_CASM3C_PAI1: BioMAP Diversity Plus: CASM3C Assay for Plasminogen activator inhibitor-1 (PAI1) Biomarker Activity (AID 2284284); details: primary human coronary artery smooth muscle cells
[17] = read-out: Monocyte Chemoattractant Protein-1 (MCP1), CCL2 (gene 6347); assay: BSK_hDFCGF_MCP1: BioMAP Diversity Plus: hDFCGF Assay for Monocyte Chemoattractant Protein-1 (MCP1) Biomarker Activity (AID 2284285); details: primary human foreskin fibroblasts
Procedure, shortened: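 MCP-1 ELISA readout was taken 24 hours after dosing primary human dermal fibroblasts in the hDFCGF system, with DMSO as baseline. Parallel sulforhodamine B staining of total protein tracked overt cytotoxicity.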

[18] = read-out: Vascular cell adhesion molecule 1 (VCAM1), VCAM1 (gene 7412); assay: BSK_IMphg_VCAM1: BioMAP Diversity Plus: IMphg Assay for Vascular cell adhesion molecule 1 (VCAM1) Biomarker Activity (AID 2284286); details: primary human endothelial cells with macrophages
Procedure, shortened: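 ELISA read-out of VCAM-1 on venular endothelial cell/macrophage co-cultures at 24 h post-treatment, with DMSO as baseline and positive-direction fitting. Parallel sulforhodamine B total-protein staining (560 nm) served as the overt cytotoxicity measure.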

[19] = read-out: Intercellular Adhesion Molecule 1 (ICAM1), ICAM1 (gene 3383); assay: BSK_hDFCGF_ICAM1: BioMAP Diversity Plus: hDFCGF Assay for Intercellular Adhesion Molecule 1 (ICAM1) Biomarker Activity (AID 2284287); details: primary human foreskin fibroblasts
Procedure, shortened: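 ICAM-1 ELISA readout 24 h after dosing, DMSO as baseline, in human dermal foreskin fibroblast cultures. Cytotoxicity checked in parallel wells by SRB staining (0.1% SRB, 10% TCA fixation, 560 nm).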

Which results are given for CCNS(=O)(=O)C(F)(F)C(F)(F)C(F)(F)C(F)(F)C(F)(F)C(F)(F)C(F)(F)C(F)(F)F?
outcome [1]: inactive; AC50 [2]: 38.9 µM (active) and 31.6 µM (active); AC50 [3]: 30 µM (active); outcome [4]: inactive; AC50 [5]: 7.68 µM (active) and 8.65 µM (active); AC50 [6]: 41.2 µM (active); outcome [6]: inactive; AC50 [7]: 44.7 µM (active) and 41.4 µM (active); AC50 [8]: 47.3 µM (active); outcome [8]: inactive; AC50 [9]: 30 µM (active) and 39.9 µM (active); AC50 [10]: 21.3 µM (active) and 27.2 µM (active); AC50 [11]: 40.3 µM (active); outcome [11]: inactive; AC50 [12]: 40 µM (active) and 35.2 µM (active); AC50 [13]: 16.4 µM (active) and 22.6 µM (active); AC50 [14]: 38.2 µM (active) and 23.3 µM (active); AC50 (KRT18 (gene 3875)): 21.5 µM (active) and 21.8 µM (active); AC50 [15]: 30 µM (active) and 18.5 µM (active); outcome [16]: inactive; AC50 [17]: 49.3 µM (active) and 46.9 µM (active); AC50 [18]: 48 µM (active) and 49.6 µM (active); AC50 [19]: 42.5 µM (active) and 48.4 µM (active)
